The nature of assay [1]: SK-BR-3 cell growth inhibitors, pilot screen, 24 h, human (AID 572;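 active means viability at or below 10% of carrier control in both of two separate runs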;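 further: compound exposure lasted between 18 and 24 h rather than exactly 24 h; 100% = carrier-treated control wells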). The settings on record: SK-BR-3 viability, CellTiter-Glo luminescence, at 10 µM, stronger effect = lower value.
Assay [2] is described as follows: HUVEC growth inhibition – cell-based, human, primary screen (AID 575;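 active means viability at or below 30% in both replicate assays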;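 further: 100% = median of untreated cell wells with 0.1% DMSO on each plate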). The settings on record: HUVEC proliferation, CellTiter-Glo luminescence, 72 h; at 10 µM; stronger effect = lower value.
Assay [3] in a line: reversal of MRP1-mediated doxorubicin resistance, pilot screen, H69AR cells, doxorubicin co-treatment (AID 601). Particulars: CellTiter-Glo, 72 h, at 10 µM; for differential viability (reversal): stronger effect = higher value.
A short description of assay [4]: 384-well plate pilot, post-Golgi transport modulator project, inhibition of yeast transport mutant growth (AID 636; in the data active means inhibition above about 31%). Particulars: absorbance 615 nm, about 18 h, stronger effect = higher value.
Assay [5] in a line: growth suppression of yeast trafficking mutant, preliminary HTS, modulators of trafficking downstream of Golgi apparatus project, 1536-format plate, OD 615 nm (AID 637; in the data active means inhibition above about 30%). Particulars: yeast transport mutant growth, absorbance 615 nm, 18 h; stronger effect = higher value.
Assay [6] in a line: OD615 S. cerevisiae growth inhibition, permissive medium, pilot counter-assay, permissive growth control for S. cerevisiae lifespan shortening project (AID 705;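 active means growth inhibition above 25% in both replicates, a cutoff set 3 SD above the mean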). Particulars: OD615, 24 h, at 10 µM, stronger effect = higher value.
Assay [7] can be described thus: Restrictive medium S. cerevisiae growth inhibition, OD615, pilot screen of yeast lifespan reduction project, restrictive growth control (AID 706;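 active means growth inhibition above a set limit, 3 SD over mean compound inhibition, in both replicates, cut at about 43% in these data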;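 further: modified DeaD lifespan yeast strain shifted to restrictive glucose medium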). The settings on record: OD615, 48 h, at 10 µM, stronger effect = higher value.
Assay [8] in a line: viability gain of MRP-1-high H69AR cells under doxorubicin, pilot screen, MRP-1 activator project, CellTiter-Glo, duplicate (AID 807;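 active means viability increase at or above a cutoff of the median across tested compounds plus 3 SD, cut at about 8.5% in these data, passing the limit was not always enough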;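 further: compound pretreatment 18-22 h then 72 h combined with doxorubicin; 0% = doxorubicin alone and 100% = vehicle without doxorubicin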). Particulars: H69AR viability with doxorubicin, CellTiter-Glo luminescence; at 10 µM; stronger effect = higher value.
Assay [9] in a line: growth suppression of beta-catenin knockout HCT116, pilot screen, human colon tumor cells (AID 823;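 active means cell viability at or below a set limit in both duplicate runs, the limit being the all-compound median minus 4 SD, cut at about 23% in these data, passing the limit was not always enough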;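 further: 0% = wells killed by 20 µM Hyamine and 100% = untreated DMSO cell wells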). Particulars: CellTiter-Glo, 60 h, at 10 µM, stronger effect = lower value.
Assay [10] can be described thus: growth suppression of PTEN-deleted HCT116, pilot screen, cell-based, HCT116 clonal line, CellTiter-Glo (AID 824;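 active means viability at or below 27.92% in each of two runs, the all-compound median minus 4 SD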;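 further: 0% = 20 µM Hyamine control and 100% = vehicle cell control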). Particulars: 60 h, at 10 µM, stronger effect = lower value.
Assay [11] in a line: inhibitors of the yeast RAM network, pilot screen, dse1pr::URA3 reporter, 5-FOA selection (AID 869;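 active means inhibition over a set limit, the all-compound mean plus 3 SD, in both replicate runs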;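 further: 0% = DMSO wells with no growth and 100% = 10 µM 1-NA-PP1 with full growth; RAM network block rescues cells from 5-FOA so hits raise OD615 growth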). Particulars: S. cerevisiae dse1pr::URA3 5-FOA growth, OD615, 2 d; at 10 µM; stronger effect = higher value; strain carries analog-sensitive mutant Cbk1 kinase.
A short description of assay [12]: RAM signaling pathway blockade in yeast – S. cerevisiae, Pdr1DBD-CYC8 efflux-inhibited sensitized strain, primary screen (AID 1298;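 active means RAM network inhibition above 8.4% in each of two replicates, 3 SD over the compound average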;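 further: 0% = DMSO untreated cells without growth and 100% = 10 µM 1-NA-PP1 full growth; higher means more yeast growth rescued from 5-FOA killing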). The settings on record: S. cerevisiae cbk1-as DSE1-URA3 strain, 5-FOA growth OD615, 2 d; at 50 µM; stronger effect = higher value.
A short description of assay [13]: growth inhibitors of H69AR lung tumor, primary screen, human, duplicate replicates (AID 580;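 active means viability at or under a set limit in both replicates, limit being median viability minus 3 SD, cut at about 48% in these data, passing the limit was not always enough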;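 further: 100% = mean luminescence of untreated wells and 0% = no signal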). The settings on record: H69AR lung tumor cells viability, ATP luminescence, 72 h; at 10 µM; stronger effect = lower value.
Where [14] appears, read: H69AR cells + 2 uM doxorubicin, measured here: viability with 2 uM doxorubicin, stronger effect = lower value.
Where [15] appears, read: H69AR cells, compound alone cytotoxicity.

Inconclusive results are not listed. Activity calls are given as the source filed them.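 How the source made its calls, unless noted: active means viability loss from added drug above about 55%, and viability with drug at most 40%, in both replicates (limit read from the data, passing the limit was not always enough); inconclusive means both conditions met in only one replicate; inactive means neither replicate meets both conditions.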

As for `Cc1ccc(-c2cc(C(F)F)n3ncc(C(=O)N4CCN(c5ccccn5)CC4)c3n2)cc1`, the viability is 99.5% (inactive) in assay [1]; 49.2% (inactive) in assay [2]; 52.2% in assay [3] (setting [14]); 56% in [3] (setting [15]); 54.3% (inactive) in assay [9]; 55.4% (inactive) in assay [10]. In addition, the differential viability (reversal) in assay [3] (H69AR cells + 2 uM doxorubicin) was 3.75% (inactive). Besides, the inhibition was -6.4% (inactive) in assay [4], 6.5% (inactive) in [5] and -1.01% (inactive) in [11]. In addition, the results for the growth inhibition in [6] and in assay [7] were -6.85% (inactive) and 4.28% (inactive), respectively. For the same compound, the viability increase in [8] was -5.43% (inactive). Moreover, the RAM network inhibition in assay [12] is 6.29% (inactive).

Turning to `CCNc1ccc(C(=O)OCC)cc1NC(=O)c1cc(S(=O)(=O)N2CCOCC2)ccc1C`, the viability in [1] was 108% (inactive); in assay [2] it was 83.3% (inactive); in assay [13], 98.5% (inactive); in assay [3] (setting [14]) it was 90.5%; in assay [3] (setting [15]), 98.5%; in [10], 87.1% (inactive). The differential viability (reversal) in assay [3] (H69AR cells + 2 uM doxorubicin) is 8.02% (inactive). The figures for the inhibition in [4], in assay [5] and in assay [11] were 2.99% (inactive), 5.41% (inactive) and 0.96% (inactive), respectively. Moreover, the values for the growth inhibition in assay [6] and in [7] were -9.95% (inactive) and -3.6% (inactive), respectively. Besides, in assay [8], the viability increase is -5.71% (inactive). In addition, in [12], the RAM network inhibition was 8.14% (inactive).

As to `NC(=O)c1sc2nc(N3CCCCC3)c3c(c2c1N)CCCC3`, the viability in [1] is 75% (inactive); in assay [2], 82.8% (inactive); in assay [13] it was 85.7% (inactive); in assay [3] (setting [14]), 86.4%; in assay [3] (setting [15]), 85.7%; in assay [9] it was 104% (inactive). Besides, the viability in [10] is 94.6% (inactive). Also, the differential viability (reversal) in assay [3] (H69AR cells + 2 uM doxorubicin) is -0.75% (inactive). Moreover, the results for the inhibition in [4], in assay [5] and in assay [11] were -6.89% (inactive), 2.17% (inactive) and 0.715% (inactive), respectively. The growth inhibition in [6] is 8.56% (inactive). Besides, the viability increase in assay [8] is -3.63% (inactive). The RAM network inhibition in [12] was 5.61% (inactive).

In the case of `Cc1ccc(C(=O)Nc2c(C(=O)N3CCOCC3)cnn2-c2ccccc2)cc1`, the viability in assay [1] is 103% (inactive); in [2] it was 94.5% (inactive); in assay [13], 91.8% (inactive); in [3] (setting [14]), 75.3%; in [3] (setting [15]), 91.8%; in assay [9] it was 103% (inactive). For the same compound, the viability in assay [10] is 102% (inactive). Moreover, the differential viability (reversal) in assay [3] (H69AR cells + 2 uM doxorubicin) was 16.5% (inactive). For the same compound, the inhibition in assay [4] is -4.27% (inactive); in [5], -2.91% (inactive); in assay [11] it was 0.475% (inactive). Further, the growth inhibition in assay [6] was -7.86% (inactive); in assay [7] it was -9.73% (inactive). For the same compound, in assay [8], the viability increase was -1.89% (inactive). For the same compound, in [12], the RAM network inhibition is -1.3% (inactive).

In the case of `Cc1cc(NC(=O)CSc2nc3c(c(-c4cccnc4)c2C#N)CCC3)no1`, the viability was 65% (inactive) in [1]; 111% (inactive) in assay [2]; 90.9% (inactive) in assay [13]; 84.3% in assay [3] (setting [14]); 90.9% in assay [3] (setting [15]); 101% (inactive) in assay [9]. Moreover, the viability in [10] was 98.5% (inactive). Besides, in assay [3] (H69AR cells + 2 uM doxorubicin), the differential viability (reversal) is 6.63% (inactive). Also, the figures for the inhibition in [4], in assay [5] and in assay [11] were -5.6% (inactive), -3.09% (inactive) and 1.75% (inactive), respectively. Besides, the growth inhibition in [6] is 2.25% (inactive); in [7] it was 1.02% (inactive). In assay [8], the viability increase was 0.51% (inactive). Besides, the RAM network inhibition in [12] is 5.05% (inactive).

Take `Cc1ccc2c(c1)C1CCCC3C1N2CC(=O)N3Cc1ccccc1` (stereo not drawn): the viability is 117% (inactive) in assay [1]; 75.5% (inactive) in assay [13]; 81.3% in [3] (setting [14]); 75.5% in assay [3] (setting [15]); 53.3% (inactive) in [10]. The differential viability (reversal) in assay [3] (H69AR cells + 2 uM doxorubicin) was -5.75% (inactive). Moreover, the inhibition is 0.27% (inactive) in assay [4], 0.97% (inactive) in assay [5] and 2.56% (inactive) in assay [11]. The growth inhibition is -8.15% (inactive) in [6] and -24.9% (inactive) in [7]. For the same compound, the viability increase in [8] was -0.44% (inactive). In addition, the RAM network inhibition in assay [12] was 7.32% (inactive).

In the case of `COC(=O)c1cc(=O)n(Cc2ccc3c(c2)OCO3)c(=Nc2ccccc2)s1`, the viability in assay [1] was 90% (inactive); in assay [3] (setting [14]) it was 43.1%; in [3] (setting [15]) it was 38.1%; in assay [9], 71.1% (inactive); in [10] it was 73.3% (inactive). In addition, in [3] (H69AR cells + 2 uM doxorubicin), the differential viability (reversal) is -4.97% (inactive). In addition, the inhibition was -5.2% (inactive) in [4], 4.43% (inactive) in [5] and 3.41% (inactive) in assay [11]. Further, the growth inhibition in [6] was 4.22% (inactive); in assay [7], -1% (inactive). In addition, the viability increase in [8] was -5.95% (inactive). In addition, in assay [12], the RAM network inhibition was 5.96% (inactive).

For `FC(F)(F)COc1nc(N2CCCCC2)nc(N2CCNCC2)n1`, the viability in assay [1] was 82% (inactive); in assay [2] it was 98.8% (inactive); in [13], 92.3% (inactive); in [3] (setting [14]), 77.4%; in assay [3] (setting [15]), 92.3%; in assay [9], 85.5% (inactive). In assay [10], the viability is 84.5% (inactive). In [3] (H69AR cells + 2 uM doxorubicin), the differential viability (reversal) was 15% (inactive). The inhibition in assay [4] is -4.86% (inactive); in assay [5], -4% (inactive); in assay [11], 0.78% (inactive). Also, the growth inhibition in assay [6] was 4.64% (inactive); in assay [7] it was -3.79% (inactive). Further, the viability increase in [8] was -3.4% (inactive). Further, the RAM network inhibition in [12] was -2.05% (inactive).

`COc1ccc(N2CCN(C(=O)CSc3ccccc3)CC2)cc1`: the viability was 113% (inactive) in [1]; 103% (inactive) in [2]; 95.5% (inactive) in assay [13]; 83% in [3] (setting [14]); 95.5% in assay [3] (setting [15]); 93.2% (inactive) in [9]. Also, the viability in assay [10] is 85.9% (inactive). The differential viability (reversal) in assay [3] (H69AR cells + 2 uM doxorubicin) is 12.5% (inactive). Besides, the figures for the inhibition in [4], in assay [5] and in assay [11] were -8.13% (inactive), -2.18% (inactive) and 1.16% (inactive), respectively. For the same compound, the values for the growth inhibition in assay [6] and in [7] were 3.53% (inactive) and 11.6% (inactive), respectively. In [8], the viability increase is -3.92% (inactive). In addition, the RAM network inhibition in [12] was 3.22% (inactive).

These data come from PubChem BioAssay.
